Hits are enriched below; roughly 1.1% of the tested compounds scored in any of these assays.
AmpC no deterg: blocks E. coli AmpC beta-lactamase in detergent-free assay; AmpC nitrocefin hydrolysis, absorbance 480 nm, 0.0001% Triton; Potency, µM (series often up to 57.1 µM), usual class: inhibitors; actives 0.52% (n = 330,000); note: nearly all actives have a fitted effect of over 20% in size
Target sequence (P00811 whole entry, looked up): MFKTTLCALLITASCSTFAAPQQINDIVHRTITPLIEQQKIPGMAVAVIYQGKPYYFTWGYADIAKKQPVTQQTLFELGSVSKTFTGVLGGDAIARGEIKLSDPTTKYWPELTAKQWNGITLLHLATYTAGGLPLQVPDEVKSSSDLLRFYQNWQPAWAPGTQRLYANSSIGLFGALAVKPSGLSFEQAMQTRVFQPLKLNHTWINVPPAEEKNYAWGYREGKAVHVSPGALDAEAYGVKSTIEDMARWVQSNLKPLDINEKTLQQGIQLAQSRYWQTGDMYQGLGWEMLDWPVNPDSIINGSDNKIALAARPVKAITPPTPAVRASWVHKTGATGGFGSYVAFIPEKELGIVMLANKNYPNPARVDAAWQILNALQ
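20 mM phosphate pH 7.0 + 0.01% (detergent screen) or 0.0001% Triton X-100; 5.3 nM AmpC reagent; cpd preinc 15 min RT; nitrocefin (800 uM stock) to start; A480 q20 s × 4 min; Activity was normalised to no-enzyme and no-compound control wells.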
VACV mCherry inh: inhibitors of vaccinia virus infection (mCherry reporter signal). actives 0.63% (n = 310,000). Potency, µM (highest dose often 36.5 µM), hits mostly inhibitors. Vaccinia virus mCherry reporter infection, fluorescence; calls by dose curve; tested in A549 cells; note: nearly all actives have a fitted effect of over 35% in size
AmpC inh detg: inhibitors of E. coli AmpC beta-lactamase with detergent | P00811 | AmpC hydrolysis of nitrocefin, absorbance 480 nm, 0.01% Triton | Potency, µM (top dose mostly 114 µM), most hits filed as inhibitors | actives 0.041% (n = 370,000) | AID 485294; note: nearly all actives have a fitted effect of over 25% in size
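AmpC (5.3 nM in the dispensed reagent) in 20 mM phosphate pH 7.0 with 0.01% (detergent screen) or 0.0001% Triton X-100 was preincubated with compounds for 15 min at room temperature. Nitrocefin was then added from an 800 uM solution, and hydrolysis was followed at 480 nm.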
Vaccinia Venus: vaccinia inhibition (Venus reporter). Vaccinia virus Venus reporter expression, fluorescence. Potency, µM (doses to about 36.5 µM), hits mostly inhibitors. actives 0.46% (n = 330,000); calls by dose curve; tested in A549 cells; note: nearly all actives have a fitted effect of over 30% in size
A number is an active result; . = inactive; ? = inconclusive; / = no result given; ! = not active in a repeat; [ ] = dose if it differs, or a comment. Unless noted, calls come from the whole dose curve; as a rule, active = well fitted curve in the direction sought with a large enough effect; inconclusive = small, poorly fitted or top-dose-only effect, or another doubt; inactive = no such curve, though single readings can be large; an effect the other way counts as inactive or inconclusive.

SMILES | AmpC no deterg | VACV mCherry inh | AmpC inh detg | Vaccinia Venus
COc1ccc(OC)c(-c2cc(C3CCN(c4cc(Cl)nc(N)n4)CC3)[nH]n2)c1 | . | 12.6µM | . | ?
COc1ccc(NC(=O)CN(C)C(=O)COc2ccccc2Cc2ccccc2)cc1 | . | / | . | /
CC1=C(C(=O)OC(C)C)C(c2cccnc2)n2ncnc2N1 (stereo unspecified) | . | 28.2µM | ? | 28.2µM
Cc1cc(N/N=C/c2ccccc2[N+](=O)[O-])nc(-n2nc(C)cc2C)n1 | . | 10µM | . | ?
CCN(CC)S(=O)(=O)c1ccc(-c2nnc(SCC(=O)N3c4ccccc4CC3C)o2)cc1 (stereo unspecified) | . | 0.63µM | . | ?
NNC(=O)CSc1c(-c2cccs2)[nH]c2ccccc12 | 14.1µM | . | ? | .
O=C(Nc1nccs1)[C@@H]1CC=C[C@@H]2CCN(C3CC3)C(=O)[C@@H]21 | / | . | / | .
COc1ccc2nc(Nc3nc4cc5c(cc4s3)OCO5)sc2c1 | 22.4µM | . | . | .
O=C(O)CC1Oc2ccc(Cl)cc2NC1=O (stereo unspecified) | 11µM | / | ? | /
O=C(Nc1cccc(NC(=O)c2ccccc2Cl)c1)c1cccc(Br)c1 | / | .[7.34 µM] | . | .[7.34 µM]
COc1ccc(/C=N/NC(=O)c2ccoc2C)cc1COc1c(C)cccc1C | . | 12.6µM | . | ?
CCSc1nnc(NC(=O)NC(C)(C(F)(F)F)C(F)(F)F)s1 | . | . | ? | ?
CC(=O)Nc1ccc(NC(=O)CC2Nc3cccc4cccc(c34)NC2=O)cc1 (stereo unspecified) | . | .[1.46 µM] | . | .
COc1ccc(C(=O)C=Cc2ccc(OCc3ccccc3)c(OC)c2)cc1OC | / | ? | / | 11.2µM
CCOC(=O)C(=Cc1ccc(Br)cc1)C(=O)OCC | . | ? | . | 14µM
CC(=O)Nc1ccccc1OCCOc1ccc(Br)cc1 | .[11.4 µM] | 13µM | ? | .
Cc1cnc(C)c(-c2cc(F)cc3c2OC(CNC(=O)CN2CCCC2)C3)n1 (stereo unspecified) | / | . | / | .
COc1cc(/C=N/NC(=O)C(=O)/C=C2\NC3(CCCC3)Cc3ccccc32)ccc1O | . | . | . | .
COc1cccc(/C=C2\SC(=S)N(CCC(=O)Nc3ccc(O)cc3)C2=O)c1 | . | / | ? | /
O=C(NC1(Cc2ccccc2)CCN(Cc2ccc(-c3ccccc3)cc2)C1=O)c1ccccc1 (stereo unspecified) | . | 11.2µM | . | ?
COc1ccc(-c2nc3cc(C)ccc3cc2CN(C(=O)c2ccc(C)s2)C2CC2)cc1OC | / | . | / | .
O=C(Nc1cccc(C(=O)Nc2cccc(Br)c2)c1)c1ccccc1 | 14µM | / | ? | /
Clc1cccc(Cl)c1-c1nnc2ccc(N3CCOCC3)nn12 | 0.501µM | . | . | .
CCOc1cccc(/C=N/NC(=S)Nc2cc(S(=O)(=O)N3CCOCC3)ccc2N2CCOCC2)c1O | . | 7.1µM | . | ?
O=C(Nc1ccc(Br)c(Cl)c1)C1CC1 | 2.24µM | / | . | /
SMILES | AmpC no deterg | VACV mCherry inh | AmpC inh detg | Vaccinia Venus
Cn1ccc2cc(-c3ccc4ncnc(NCc5cccnc5)c4c3)ccc21 | . | / | ? | /
CC1(C)Cc2ccccc2C2=NNC(=O)C2=N1 | . | ? | . | 28.2µM
CCOc1cnn(-c2cc(Oc3ccc(C)cc3)ncn2)c(=O)c1Cl | . | / | . | .
CCOc1cccc(-c2cc(C(=O)Nc3ccon3)c3ccccc3n2)c1 | 17.8µM | . | . | .
CCCCCC(=O)Nc1cccc(C2=NOC3(C2)C[C@@H](C(N)=O)N(C(=O)CC(c2ccccc2)c2ccccc2)C3)c1 (stereo partly specified) | . | . | . | 12.6µM
COc1ccccc1N1CCN(C(=O)N2CCOCC2)CC1 | . | / | . | /
Cc1nc(Nc2nc(-c3ccccc3)cc(=O)[nH]2)nc2ccccc12 | / | 10µM | / | 10µM
N#CCc1ccc(C(=O)c2ccccc2F)s1 | 0.79µM | / | . | .
COc1ccccc1C(=O)N1CCOc2ccc(CN3CCN(Cc4ccccn4)CC3)cc2C1 | / | . | / | .
O=C(O)CCCC(=O)Nc1ccccc1SCCS(=O)(=O)c1ccc(Cl)cc1 | . | 20µM | . | ?
COc1ccc(OC)c(-c2csc(NC(=O)COC(=O)C3CCC3)n2)c1 | . | / | . | /
Cc1cnc(C)c(-c2cccc3c2OC(CNC(=O)/C=C/c2ccncc2)C3)n1 (stereo unspecified) | / | . | / | .
CCC(C)[C@H]1CNCCN1CCc1cc(C(F)(F)F)cc(C(F)(F)F)c1 (stereo partly specified) | . | ? | . | 15.8µM
O=C1CC(C(=O)N2CCCC(c3nc(-c4ccncc4)ncc3-c3ccccc3)C2)C2(CCCCC2)O1 (stereo unspecified) | / | . | / | .
CCN(CC)c1ccc(/C=N/NC(=O)Cc2cccs2)c(O)c1 | . | 6.3µM | . | ?
C[C@@H]1CN(Cc2ccc3c(c2)CN(Cc2cccc4c2OCO4)CCO3)C[C@H](C)O1 | / | . | / | .
N#Cc1c(SCC(=O)Nc2nc3ccc(Br)cc3s2)sc2c(O)cc(=O)[nH]c12 | 25µM | . | . | .
Cc1ccc(C)c(Cn2c(=O)n(-c3ccc(CC(=O)NCc4ccco4)cc3)c(=O)c3sccc32)c1 | 11µM | . | ? | .
CC(C)Oc1ccc(C(CCN)C2CCCCC2)cc1 (stereo unspecified) | . | 13µM | . | ?
CCC(C)Sc1cccc(-c2nc3cc(C)ccn3c2NC2CCCCC2)c1 (stereo unspecified) | . | 7.9µM! | / | ?
CCCN1CCN(CCCNC(=S)Nc2ccc3nc(N4CCN(CC)CC4)cc(C)c3c2)CC1 | . | / | . | /
COc1ccc(C(=O)NNC(=S)NC(=O)c2ccco2)cc1 | . | / | ? | /
COc1ccc(C2Nc3ccccc3C(=O)N2c2cccc3ccccc23)cc1COc1c(C)cccc1C (stereo unspecified) | / | . | / | ?
CC(C)N(C(=O)[C@H]1C[C@H](CC(=O)NCCCN(C)C)C(=O)N2CCc3c([nH]c4cc(-c5ccco5)ccc34)[C@]12C)C(C)C | . | 10µM | / | ?
CCOC(=O)/C(=N\Nc1ncnc2ccccc12)c1ccc(OC)cc1 | . | . | . | .
SMILES | AmpC no deterg | VACV mCherry inh | AmpC inh detg | Vaccinia Venus
COc1ccc(CNC(=S)Nc2ccc(-c3ccccc3)cc2)cc1 | 14µM | . | . | .
Cc1occc1C(=O)N/N=C/c1c(O)ccc2ccccc12 | . | 1.78µM | . | ?
CCCCc1ccc(NC(=O)CSCc2cc(=O)[nH][nH]2)cc1 | 17.8µM | / | . | /
CCCCOC(=O)C1[C@H]2C(=O)N(c3ccccc3CC)C[C@]23C=C[C@H]1O3 (stereo partly specified) | . | / | . | .
CC[C@]12c3[nH]c4ccc(OC)cc4c3CCN1C(=O)C(CC(=O)NC/C=C(\C)CCC=C(C)C)C[C@@H]2C(=O)N1CCN(C(=O)C2CC2)CC1 (stereo partly specified) | . | . | / | .
CC1(C)Cc2ccccc2C(Nn2cnnc2)=N1 | . | . | . | .
Cc1oc(-c2ccccc2NC(=O)c2ccccn2)nc1CNC(=O)c1cccc(C#CC(C)(C)O)c1 | / | . | / | .
CSc1ccc(-c2ccc(C(=O)NCC3CCCO3)c(N3CCC(O)CC3)n2)cc1 (stereo unspecified) | / | . | / | .

From PubChem BioAssay
